SMILES strings stand for the structures. Unmarked numbers belong to inactive results. Inconclusive results are not listed. Activity calls are given as the source filed them. Unless noted, calls follow the shape of the full dose curve.

Assay [1] in a line: Nuclear factor erythroid 2-related factor 2/antioxidant responsive element (Nrf2/ARE) small molecule agonists: luciferase reporter gene qHTS assay in human keratinocytes (AID 1919969). Also: nearly all actives have a fitted effect of over 35% in size. In general terms: A reporter such as luciferase makes a cellular process visible.
In assay [2] the target is Gonadotropin-releasing hormone receptor (Homo sapiens) (UniProt P30968). The assay is described as follows: Human gonadotropin-releasing hormone receptor (GnRHR) small molecule agonists, calcium flux assay in GnRHR-HEK293 cells (AID 1920063). Also: nearly all actives have a fitted effect of over 35% in size. In a few lines:
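Intracellular calcium rise is the read-out: engineered human GnRHR HEK293 cells, dye-loaded, are exposed to DMSO-dissolved compounds and fluorescence at Ex/Em 480/540 is tracked for 3 min.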
Background: Calcium assays in cells follow changes in intracellular calcium, usually with a dye or a luminescent sensor.

The target of assay [3] is KiSS-1 receptor (Homo sapiens) (UniProt Q969F8). Kind of assay: Human kisspeptin (KISS1R) small molecule agonists, calcium flux assay in KISS1R-HEK293 cells (AID 1920064; active = well fitted activation curve with a large enough effect in the repeat runs). The essentials:
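Concentration-response testing used 15 concentrations in triplicate on human KISS1R-expressing HEK293 cells. Calcium-dependent fluorescence (Ex/Em 480/540) was followed kinetically for 3 min after compound transfer.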

Assay [4] in a line: G protein-coupled receptor (GPCR) small molecule agonists, calcium flux assay: HEK293 wild type cell line counter screen (AID 1920065). In a few lines: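 Fluorescence intensity signals activation. After overnight (18 h) culture and a 1 h calcium dye load at 37 C, compounds are added by pin tool and the plate read at 480/540 nm for 3 min in 1 s steps.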
The nature of assay [5]: p53 small molecule agonists, cell-based qHTS assay with rat liver microsomes (AID 1963578). The essentials:
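Fluorescence from a beta-lactamase reporter under a p53 response element was measured after cells had been incubated 16 h at 37 C with test compound and rat liver microsomes plus NADPH (0.5 mg/mL final each).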
(In general: Quantitative high-throughput screening tests each substance at several concentrations.)

A short description of assay [6]: p53 small molecule agonists, cell-based qHTS assay: qHTS cell viability counter screen (AID 1963581). Also: nearly all actives have a fitted effect of over 45% in size. In a few lines: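 Luminescence from CellTiter-Glo, reflecting ATP content, serves as the cytotoxicity measure; it is taken after the 2 h reporter substrate step in HCT-116 p53RE-bla cells dosed for 16 h at 37 C.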
A short description of assay [7]: p53 small molecule agonists, cell-based qHTS assay (AID 1963582; active = well fitted activation curve with a large enough effect in the signal ratio in the repeat runs, not every such curve was filed as active; the % refers to the signal ratio). In a few lines: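 After plating, p53RE-bla cells sat 5 h in the incubator; compounds or DMSO vehicle were pinned in; a 16 h incubation at 37 C followed; FRET substrate was added and, 2 h later at RT, fluorescence was measured.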
For assay [8], the target named is 5-hydroxytryptamine receptor 2A (Homo sapiens) (UniProt P28223). The assay is described as follows: 5-hydroxytryptamine receptor 2A (HTR2A) small molecule antagonists, cell-based qHTS assay (AID 1963586). Also: nearly all actives have a fitted effect of over 45% in size. In a few lines:
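CHO cells stably expressing human HTR2A were plated for 18 h at 37 C, then loaded with calcium dye for 1 h. Compounds were preincubated 5 min at room temperature before DOI (4 nM solution) was added. Kinetic fluorescence was read for 3 min.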

Assay [9] has the same target. Kind of assay: 5-hydroxytryptamine receptor 2A (HTR2A) small molecule agonists, cell-based qHTS assay (AID 1963587). Also: nearly all actives have a fitted effect of over 30% in size. The essentials:
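HTR2A-CHO cells, plated 18 h at 37 C/5% CO2, dye-loaded 1 h at 37 C; compounds in DMSO added by pin tool (agonist mode). Intracellular calcium flux read as kinetic fluorescence on FDSS over 2 min at 1 s intervals.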

Assay [10] has as its target Muscarinic acetylcholine receptor M1 (Homo sapiens) (UniProt P11229). The assay is described as follows: Cholinergic receptor muscarinic 1 (CHRM1) small molecule antagonists, cell-based qHTS assay (AID 1963588). Also: nearly all actives have a fitted effect of over 40% in size. Also: potency is read from the fitted curve at half-maximal effect. The essentials: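 Compounds were tested at 15 concentrations in three independent runs. Dye-loaded CHRM1-CHO cells were exposed 5 min at room temperature before stimulation by acetylcholine added at 50nM. Intracellular calcium was read kinetically on FDSS for 3 min.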

Assay [11] shares this target. The assay is described as follows: Cholinergic receptor muscarinic 1 (CHRM1) small molecule agonists, cell-based qHTS assay (AID 1963589). Also: nearly all actives have a fitted effect of over 35% in size. The essentials: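 Fluorescent calcium dye reports M1 activation in stably transfected CHO cells. Compounds, 15 concentrations, added after 1 h dye loading at 37 C; kinetic reading at 1 sec intervals.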
Assay [12] can be described thus: cAMP Responsive Elements (CRE) small molecule agonists, cell-based qHTS assay (AID 1963590). The essentials:
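Compound exposure lasted 3 h at 37 C/5% CO2 in CRE-bla HEK 293T cells grown in assay medium with 10% dialyzed FBS and 25 mM HEPES. Reporter signal came from LiveBLAzer B/G FRET substrate, 2 h, room temperature.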

The nature of assay [13]: cAMP Responsive Elements (CRE) small molecule antagonists, cell-based qHTS assay (AID 1963591; active = well fitted inhibition curve with a large enough effect in the signal ratio in the repeat runs, not every such curve was filed as active; the % refers to the signal ratio). The essentials: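 Stimulation used NKH477 at a final 0.25 uM for 3 h in compound-treated CRE-bla HEK293T cells, seeded 18 h beforehand. Reporter activity was measured with LiveBLAzer B/G FRET substrate after 2 h at room temperature.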
In assay [14] the target is Beta-2 adrenergic receptor (Homo sapiens) (UniProt P07550). Kind of assay: Adrenergic beta2 receptor (ADRB2) small molecule antagonists, cell-based qHTS assay (AID 1963592). Also: series mostly up to about 92 µM; nearly all actives have a fitted effect of over 50% in size. The essentials: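 Assay format: CHO-ADRB2 cells, 18-20hr seeding at 37C/5% CO2, then compound plus 1nM isoproterenol agonist mix for 0.5hr RT. Homogeneous time-resolved fluorescence cAMP detection after 1hr, expressed as 665/615 nm ratio.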

Assay [15] has the same target. Kind of assay: Adrenergic beta2 receptor (ADRB2) small molecule agonists, cell-based qHTS assay (AID 1963593).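 Also: CHO cells stably overexpressing human ADRB2.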 In a few lines: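 CHO cells stably over-expressing ADRB2 were plated overnight at 37C, then dosed with compounds plus a stimulation mix containing 100uM IBMX and 25uM Ro-20-1724 for 0.5hr at room temperature. cAMP was measured by HTRF competition, 1hr.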

Assay [16] concerns the target D(2) dopamine receptor (Homo sapiens) (UniProt P14416). Kind of assay: Dopamine D2 receptor (DRD2) small molecule agonists, cell-based qHTS assay (AID 1963594). Also: nearly all actives have a fitted effect of over 35% in size. The essentials:
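HEK293 cells stably expressing DRD2 were cultured 24 h at 37 C, then given Ro20-1724 (0.1 mM final) and compounds for 10 min at room temperature. NKH477 (200nM) was then added for 30 min. cAMP was read by HTRF.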

Assay [17] has the same target. Kind of assay: Dopamine D2 receptor (DRD2) small molecule antagonists, cell-based qHTS assay (AID 1963595; active = well fitted inhibition curve with a large enough effect in the signal ratio in the repeat runs, with a control signal flat; the % refers to the signal ratio; also: potency is read from the fitted curve at half-maximal effect). In a few lines:
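Antagonism was scored as restored cAMP in HEK293-DRD2 cells. These cells were stimulated with 200 nM NKH477 and 12 nM quinpirole for 30 min at room temperature, in the presence of 0.1 mM Ro20-1724.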

Assay [18] can be described thus: p53 small molecule agonists, cell-based qHTS assay with human liver microsomes (AID 1963577). In a few lines:
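Cells carrying a p53-responsive bla reporter were rested 5 h (37 C, 5% CO2) before compound transfer. Human liver microsomes plus NADPH, 0.5 mg/mL final apiece, supplied metabolism during the 16 h 37 C exposure.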

A short description of assay [19]: p53 small molecule agonists, cell-based qHTS assay with rat liver microsomes: qHTS cell viability counter screen (AID 1963580). Also: nearly all actives have a fitted effect of over 45% in size. Also: potency is read from the fitted curve at half-maximal effect. The essentials: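 Luminescent ATP readout (CellTiter-Glo, 30 min at room temperature) reports viability of p53RE-bla HCT-116 cells after 16 h at 37 C with test compounds under metabolic activation by rat liver microsomes and NADPH at 0.5 mg/mL final each.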

A short description of assay [20]: p53 small molecule agonists, cell-based qHTS assay with human liver microsomes: qHTS cell viability counter screen (AID 1963579). Also: nearly all actives have a fitted effect of over 45% in size. In a few lines:
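Seed p53RE-bla cells at 4,000 per well; incubate 5 h at 37 C; add compound, human liver microsomes and NADPH; incubate 16 h at 37 C; add CellTiter-Glo; after 30 min at room temperature, read luminescence.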
% is scaled to controls: 0 for no effect and ±100 for the full control effect.

Sequence of Muscarinic acetylcholine receptor M1 (Homo sapiens) (P11229 whole entry, looked up): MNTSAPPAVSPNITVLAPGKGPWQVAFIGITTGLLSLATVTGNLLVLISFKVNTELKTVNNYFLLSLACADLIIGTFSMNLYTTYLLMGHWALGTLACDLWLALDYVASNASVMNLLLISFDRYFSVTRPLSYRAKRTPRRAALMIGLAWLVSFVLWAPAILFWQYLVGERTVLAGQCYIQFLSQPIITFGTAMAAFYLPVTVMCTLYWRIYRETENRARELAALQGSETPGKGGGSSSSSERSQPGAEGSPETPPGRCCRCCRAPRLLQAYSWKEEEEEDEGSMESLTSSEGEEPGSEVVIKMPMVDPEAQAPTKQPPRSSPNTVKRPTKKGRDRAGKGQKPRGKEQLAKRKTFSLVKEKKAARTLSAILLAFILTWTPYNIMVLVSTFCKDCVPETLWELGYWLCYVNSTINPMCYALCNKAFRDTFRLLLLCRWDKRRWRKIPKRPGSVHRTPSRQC
Sequence of 5-hydroxytryptamine receptor 2A (Homo sapiens) (P28223 whole entry, looked up): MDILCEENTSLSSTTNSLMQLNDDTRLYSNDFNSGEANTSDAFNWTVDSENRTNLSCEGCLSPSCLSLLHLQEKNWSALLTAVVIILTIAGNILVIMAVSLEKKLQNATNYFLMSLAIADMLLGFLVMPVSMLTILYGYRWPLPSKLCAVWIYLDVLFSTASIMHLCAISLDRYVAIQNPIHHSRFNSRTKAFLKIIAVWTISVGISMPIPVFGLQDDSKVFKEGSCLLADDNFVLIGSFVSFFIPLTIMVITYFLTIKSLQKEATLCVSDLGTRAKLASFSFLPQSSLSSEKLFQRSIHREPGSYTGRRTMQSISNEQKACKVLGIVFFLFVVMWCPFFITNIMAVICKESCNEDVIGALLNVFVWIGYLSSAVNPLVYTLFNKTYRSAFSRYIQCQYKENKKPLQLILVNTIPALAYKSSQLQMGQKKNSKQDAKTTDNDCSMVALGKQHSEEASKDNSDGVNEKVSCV
Sequence of D(2) dopamine receptor (Homo sapiens) (P14416 whole entry, looked up): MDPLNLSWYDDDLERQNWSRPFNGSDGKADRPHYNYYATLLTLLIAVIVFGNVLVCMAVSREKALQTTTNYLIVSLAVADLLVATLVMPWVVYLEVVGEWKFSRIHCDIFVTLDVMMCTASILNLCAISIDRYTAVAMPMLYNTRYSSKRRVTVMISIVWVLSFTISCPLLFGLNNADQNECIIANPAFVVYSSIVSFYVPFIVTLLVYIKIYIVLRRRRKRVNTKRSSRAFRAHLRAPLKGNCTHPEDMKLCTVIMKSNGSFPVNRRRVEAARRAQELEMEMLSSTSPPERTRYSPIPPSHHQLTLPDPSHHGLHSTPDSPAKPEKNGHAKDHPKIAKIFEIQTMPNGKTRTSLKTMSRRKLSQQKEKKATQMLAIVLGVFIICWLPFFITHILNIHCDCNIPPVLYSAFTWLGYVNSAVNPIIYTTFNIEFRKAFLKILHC
Sequence of Beta-2 adrenergic receptor (Homo sapiens) (P07550 whole entry, looked up): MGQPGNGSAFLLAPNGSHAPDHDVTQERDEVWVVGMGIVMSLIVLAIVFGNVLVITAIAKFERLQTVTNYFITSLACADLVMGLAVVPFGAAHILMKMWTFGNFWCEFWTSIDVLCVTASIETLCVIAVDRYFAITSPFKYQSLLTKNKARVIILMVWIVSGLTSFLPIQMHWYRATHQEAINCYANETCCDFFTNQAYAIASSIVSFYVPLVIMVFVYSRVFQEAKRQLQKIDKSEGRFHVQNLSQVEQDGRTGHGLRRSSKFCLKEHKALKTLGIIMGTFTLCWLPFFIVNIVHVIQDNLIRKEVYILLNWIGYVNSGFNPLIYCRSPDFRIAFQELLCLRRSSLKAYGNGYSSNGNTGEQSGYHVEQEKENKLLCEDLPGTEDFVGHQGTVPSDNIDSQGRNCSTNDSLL
Sequence of KiSS-1 receptor (Homo sapiens) (Q969F8 whole entry, looked up): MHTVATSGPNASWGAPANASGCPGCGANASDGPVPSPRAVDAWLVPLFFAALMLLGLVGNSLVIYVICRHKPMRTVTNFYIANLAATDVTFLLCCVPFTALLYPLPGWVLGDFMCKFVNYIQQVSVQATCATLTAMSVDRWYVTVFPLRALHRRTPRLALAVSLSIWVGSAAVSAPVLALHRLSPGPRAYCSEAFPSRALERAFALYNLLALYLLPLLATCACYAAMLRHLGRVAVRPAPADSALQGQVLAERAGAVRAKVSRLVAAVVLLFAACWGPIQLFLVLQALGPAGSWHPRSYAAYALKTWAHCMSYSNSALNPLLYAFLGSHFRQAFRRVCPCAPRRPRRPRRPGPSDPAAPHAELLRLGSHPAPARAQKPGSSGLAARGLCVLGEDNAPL
Sequence of Gonadotropin-releasing hormone receptor (Homo sapiens) (P30968 whole entry, looked up): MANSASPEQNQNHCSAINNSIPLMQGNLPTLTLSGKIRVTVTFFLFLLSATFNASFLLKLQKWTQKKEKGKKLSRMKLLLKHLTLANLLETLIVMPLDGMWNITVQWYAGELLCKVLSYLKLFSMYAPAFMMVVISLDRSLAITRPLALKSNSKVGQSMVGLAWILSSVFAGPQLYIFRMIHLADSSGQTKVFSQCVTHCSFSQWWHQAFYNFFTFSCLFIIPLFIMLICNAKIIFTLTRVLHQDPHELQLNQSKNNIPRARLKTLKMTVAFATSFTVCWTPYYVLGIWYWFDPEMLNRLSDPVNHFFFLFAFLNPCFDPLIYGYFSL

In the case of `CC(=O)Oc1ccc(C(C)=O)cc1`, the Potency result in assay [1], in [2], in [5], in [6], in assay [7] and in [8] was “inactive” each time. The Potency result in assay [9], in assay [10], in assay [11], in assay [12], in assay [13] and in assay [14] was “inactive” in each case. Moreover, the Potency result in [15], in assay [16] and in assay [17] was “inactive” each time. The outcome in assay [3] and in [4] was inactive.
Take `CCN1CCN(c2cc(-c3ccc(F)cc3)c3c(n2)CCCCCC3)CC1`: the activity, positive = activation in assay [1] is -2.3% [at 19 µM]. In assay [2], the activity change was 17.8% [at 11.8 µM, stronger effect = higher value]. The activation in [3] was 8.32% [at 15.8 µM]; in [4] it was -0.133% [at 11.8 µM]; in assay [18], -0.562% [at 13.5 µM]; in assay [5], -1.02% [at 13.6 µM]; in assay [9], -5.11% [at 15.9 µM]; in assay [11], 2.2% [at 15.8 µM]. Besides, in [12], the activation is 0.689% [at 19 µM]. Moreover, the activity change, negative = cytotoxicity in assay [19] is 0.85% [at 13.5 µM]. The Potency is 0.0317 µM (active) in assay [10] and 0.0326 µM (active) in [17]. Besides, the activity change, negative = inhibition was 1.59% [at 18.9 µM] in [13] and -12.5% [at 19 µM] in assay [14].
As to `O=C(CN1CCN(Cc2ccc3c(c2)OCO3)CC1)N1c2ccccc2Sc2ccccc21`, the Potency result in assay [1], in assay [2], in [18], in assay [5], in assay [19] and in [6] was “inactive” each time. For the same molecule, the Potency result in assay [7], in assay [8], in assay [10], in assay [11], in assay [12] and in [13] was “inactive” throughout. The Potency result in assay [14], in assay [16] and in assay [17] was “inactive” each time. Besides, the outcome in assay [3] and in assay [4] was inactive.
As to `CCc1nnc(NS(=O)(=O)c2ccc(N)cc2)s1`, the Potency result in assay [1], in [2], in assay [18], in assay [5], in assay [19] and in [6] was “inactive” throughout. Also, the Potency entry in assay [7], in assay [8], in assay [9], in assay [10], in assay [11] and in [12] was “inactive” throughout. In addition, the Potency result in [13], in assay [14], in assay [15], in [16] and in assay [17] was “inactive” in each case. Moreover, the result in [3] and in assay [4] was inactive.
Regarding `CCCCCCCCCCCCCCCC/C=C/C1CC(=O)OC1=O` (stereo not given), the Potency entry in [1], in [2], in assay [18], in assay [5], in assay [20] and in [19] was “inactive” throughout. The Potency result in assay [6], in assay [9], in assay [10], in assay [11], in assay [12] and in assay [13] was “inactive” each time. Besides, the Potency entry in assay [16] and in assay [17] was “inactive” each time. Moreover, the result in [3] and in [4] was inactive.
For the molecule `CCCCCCCCCCCCc1ccc(O)cc1`, the Potency entry in [1], in assay [2], in [18], in assay [5], in [20] and in assay [8] was “inactive” in each case. Further, the Potency result in assay [9], in assay [14] and in assay [16] was “inactive” each time. Besides, the outcome in assay [3] and in assay [4] was inactive. In [19], the Potency was 40.8 µM (active).
Regarding `COc1ccccc1OCC(O)COC(N)=O` (stereo not given), the Potency result in [1], in assay [2], in assay [18], in assay [5], in [20] and in assay [6] was “inactive” throughout. Also, the Potency result in assay [7], in [12], in assay [13], in assay [14], in assay [16] and in assay [17] was “inactive” each time. For the same molecule, the result in [3] and in [4] was inactive.
Regarding `Cc1nc2ccc(Cl)cc2[nH]1`, the Potency entry in assay [1], in [2], in [18], in assay [5], in [20] and in assay [6] was “inactive” throughout. Moreover, the Potency result in [7], in assay [9], in [10], in assay [11], in [12] and in assay [14] was “inactive” throughout. Further, the Potency result in [16] and in [17] was “inactive” in each case. In addition, the outcome in assay [3] and in assay [4] was inactive.

For the origin of these results see PubChem BioAssay (Tox21).
